Where a name gives a salt, the structure may show the parent alone. In all, about 2,800 compounds were measured (“cell viability relative to vehicle”: median about 0.98, lowest 2% from about 0.45 on). This excerpt belongs to a sample that is enriched for the lowest values.
These compounds were tested on NCI-H2228 alectinib-DTP (assay: cell viability relative to vehicle (fraction of vehicle); NCI-H2228 is an ALK-positive lung cancer line and DTP means drug-tolerant persister; higher = less growth inhibition). Settings: 100 nM; treatment time 6 days.
Procedure, shortened: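 Parental NCI-H2228 cells and drug-tolerant persister cells (made with 1000 nM of a targeted drug for 13 days) were seeded in 384-well plates. The next day, the 3114-agent TargetMol anti-cancer compound library was added at 100 nM, with DMSO as vehicle. After 6 days, ATP was read with the CellTiter-Glo 3D Cell Viability Assay. Each value is cell viability relative to vehicle-treated cells.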

Structure (SMILES) | cell viability
CC(C)C[C@H](NC(=O)[C@H](Cc1ccccc1)NC(=O)c1cnccn1)B(O)O [Bortezomib] | 0.145
CC(C)C[C@H](NC(=O)[C@@H](O)[C@H](N)Cc1ccccc1)C(=O)O [Ubenimex] | 1.05
CNC(=O)[C@H](Cc1ccccc1)NC(=O)[C@H](CC(C)C)[C@H](CSc1cccs1)C(=O)NO [Batimastat] | 1.15
CC(C)C[C@H](NC(=O)[C@@H](O)[C@H](N)Cc1ccccc1)C(=O)O [Bestatin hydrochloride] | 1.12
CC(C)C[C@H](NC(=O)[C@@H](NC(=O)c1cccc(-c2ccccc2)n1)[C@@H](C)O)B(O)O [Delanzomib] | 0.301
CC(C(=O)Nc1cccc(/N=C/c2c(O)ccc3ccccc23)c1)c1ccccc1 (stereo not drawn) [Salermide] | 0.89
O=C(Nc1ccc(C(O)(C(F)(F)F)C(F)(F)F)cc1)c1ccccc1Cl | 0.929
Cn1cc(-c2cnn3c(N)c(Br)c([C@H]4CCCNC4)nc23)cn1 | 0.907
C/C(=C1/C(=O)Nc2ccc(NC(N)=O)cc21)c1ccc[nH]1 | 1.02
CCN(CC)CCOc1ccc(Nc2ncc3cc(-c4c(Cl)cccc4Cl)c(=O)n(C)c3n2)cc1 | 0.445
CSc1cccc(Nc2ncc3cc(-c4c(Cl)cccc4Cl)c(=O)n(C)c3n2)c1 | 0.665
CCN(CC)CCOc1ccc(Nc2nc(-c3ccccc3NC(=O)CCN3CCN(C)CC3)nc3ccccc23)cc1 | 1.16
N#Cc1cc2cc(CN3CCC(Nc4ncnc5sc(CC(F)(F)F)cc45)CC3)ccc2[nH]1 | 1.04
COc1ccc(-c2nc(-c3cc(C(F)(F)F)cc(C(F)(F)F)c3)n(Cc3ccc(C(N)=O)cc3)c2-c2ccc(OC)cc2)cc1 [Apoptozole] | 0.817
COc1cc2c(Oc3ccc(NC(=O)C4(C(=O)Nc5ccc(F)cc5)CC4)cc3F)ccnc2cc1OCCCN1CCOCC1 [Foretinib] | 0.882
COc1cc2ncnc(Nc3ccc(F)c(Cl)c3)c2cc1OCCCN1CCOCC1 [Gefitinib] | 0.881
COc1c(OCCCN2CCOCC2)ccc2c1N=C(NC(=O)c1cnc(N)nc1)N1CCN=C21 [Copanlisib] | 0.38
Cc1cc(C)c(S(=O)(=O)N(CCc2cccc(Br)c2)Cc2ccc(-c3cccc(S(C)(=O)=O)c3)cc2)c(C)c1 | 1.12
N#C/C(=C/c1ccc(O)c(O)c1)C(=O)N1CCc2ccccc21 [Tyrphostin AG 528] | 1.03
COc1ccc(C=C(C#N)c2cccnc2)cc1OC | 0.956
COc1ccc2c3n(c(=NC(=O)c4cccnc4)nc2c1OC)CCN3 | 0.447
CCc1nc2c(C)cc(N3CCN(CC(=O)N4CC(O)C4)CC3)cn2c1N(C)c1nc(-c2ccc(F)cc2)c(C#N)s1 | 1.02
CNS(=O)(=O)c1ccccc1Nc1nc(Nc2ccc(N3CCN(C)CC3)cc2OC)ncc1Cl [ALK inhibitor 2] | 1
CN1CCN(Cc2ccc(Nc3ncc(Cl)c(Nc4ccccc4S(=O)(=O)N(C)C)n3)cc2)CC1 | 0.122
COc1cc(N2CCC(N3CCN(C)CC3)CC2)ccc1Nc1ncc(Cl)c(Nc2ccccc2S(=O)(=O)C(C)C)n1 | 0.942

Structure (SMILES) | cell viability
CC/C(=C(/c1ccc(O)cc1)c1ccc(OCCNC)cc1)c1ccccc1 [Endoxifen E-isomer hydrochloride] | 1.12
CN1C(N)=N[C@](C)(c2cc(NC(=O)c3ccc(F)cn3)ccc2F)CS1(=O)=O [Verubecestat] | 0.969
CN1CCc2c(c3ccccc3n2Cc2ccc(C(=O)NO)cc2)C1 [Tubastatin A HCl] | 0.892
Cn1cc(C[C@@H](N)C(=O)O)c2ccccc21 [Indoximod] | 1.14
Cn1cc(CNCC2CCN(c3ncc(C(=O)NO)cn3)CC2)c2ccccc21 [Quisinostat] | 0.358
CC(=O)OCC1=CO[C@@H](OC(=O)CC(C)C)[C@H]2C1=C[C@H](OC(=O)CC(C)(C)OC(C)=O)[C@]21CO1 [Acevaltrate] | 1.13
Cc1cc([N+](=O)[O-])c(NS(=O)(=O)c2cccc(C(=O)O)c2)cc1-c1cccnc1 [Alofanib] | 0.978
O=P(O)(O)O[C@H]1[C@H](OP(=O)(O)O)[C@@H](OP(=O)(O)O)[C@H](OP(=O)(O)O)[C@@H](OP(=O)(O)O)[C@H]1OP(=O)(O)O [Phytic acid] | 1.13
CCNC(=O)Nc1ccc(-c2nc(N3CCOC[C@@H]3C)c3c(n2)C(C)(C)S(=O)(=O)C3)cc1 | 0.508
CN(C)C1CCN(C(=O)c2ccc(NC(=O)Nc3ccc(-c4nc(N5CCOCC5)nc(N5CCOCC5)n4)cc3)cc2)CC1 [Gedatolisib] | 0.385
COC(=O)Nc1ccc(-c2nc(N3CCOCC3)c3cnn(C4CCN(C(=O)OC)CC4)c3n2)cc1 | 0.855
O=C(Nc1ncc([N+](=O)[O-])s1)c1ccccc1O [Tizoxanide] | 0.88
COC(=O)C[C@](O)(CCCC(C)(C)O)C(=O)O[C@@H]1C(OC)=C[C@]23CCCN2CCc2cc4c(cc2[C@H]13)OCO4 [Homoharringtonine] | 0.2
O=C(O)COc1ccc(Br)cc1/C=C1\SC(=S)N(Cc2cccnc2)C1=O [Skp2 Inhibitor C1] | 1.08
CC(C)=CCc1cc2c(cc1O)O[C@H](c1ccc(O)cc1)CC2=O [Bavachin] | 1.01
CC(C)(C)c1cc(NC(=O)Nc2ccc(Oc3ccnc4[nH]c(=O)cnc34)cc2F)n(-c2ccccc2)n1 | 1.12
Nc1ccc(/C=C/C(=O)NCc2cc3cc(-c4ccc(C(=O)N5CCC(F)(F)CC5)cc4)cc(-c4ccc(F)cc4)c3o2)cn1 | 1.25
Nc1cc(F)ccc1NC(=O)c1ccc(CNC(=O)/C=C/c2cccnc2)cc1 [Chidamide] | 0.775
O=C(/C=C/c1cccnc1)NCCCCC1CCN(C(=O)c2ccccc2)CC1 | 0.452
c1ccc(-c2oc3ncnc(NC[C@@H]4CCCO4)c3c2-c2ccccc2)cc1 | 1.06
COC1=CC(=O)c2ccccc2C1=O [2-Methoxynaphthoquinone] | 1.06
COc1ccc(-c2cc3c(C)nc(N)nc3n([C@H]3CC[C@H](OCCO)CC3)c2=O)cn1 | 0.398
COc1cccc(-c2cc(F)ccc2[C@H]2Cc3nc(N)nc(C)c3C(=O)N2)n1 | 0.502
CCn1c(=O)c(-c2cc[nH]n2)cc2c(C)nc(N)nc21 [Voxtalisib] | 0.86
CCCCCCCCCC(=O)CC(O)S(=O)(=O)O (stereo not drawn) [Sodium houttuyfonate] | 1.08

Structure (SMILES) | cell viability
CC(=O)OC(C)(C)CCC(=O)[C@](C)(O)[C@H]1[C@H](O)C[C@@]2(C)[C@@H]3CC=C4[C@@H](C[C@H](O)[C@@H](O)C4(C)C)[C@]3(C)C(=O)C[C@]12C [Cucurbitacin IIA] | 1.07
Oc1ccc(C(c2c[nH]c3ccccc23)c2c[nH]c3ccccc23)cc1 | 1.08
C[C@@H]1O[C@@H](O[C@@H]2[C@H](O)[C@@H](O)[C@H](O[C@H]3CC[C@@]4(C)C(CC[C@]5(C)C4C=C[C@]46OC[C@@]7(CCC(C)(C)CC74)[C@@H](O)C[C@]65C)C3(C)C)O[C@@H]2CO[C@@H]2O[C@H](CO)[C@@H](O)[C@H](O)[C@H]2O)[C@H](O)[C@H](O)[C@H]1O (stereo partly drawn) [Saikosaponin C] | 0.993
COc1ccc(CC(=O)NC(/N=C(\NC#N)Nc2cccc3ncccc23)C(C)(C)C)cc1OC (stereo not drawn) | 0.985
Cc1ccc(NC(=S)NNc2c([N+](=O)[O-])cc(C(F)(F)F)cc2[N+](=O)[O-])cc1Cl | 0.982
COc1ccc(CCC(=O)O)cc1OC [3,4-Dimethoxyhydrocinnamic acid] | 0.856
N=C(NCCCCCCNC(=N)NC(=N)Nc1ccc(Cl)cc1)NC(=N)Nc1ccc(Cl)cc1 [Chlorhexidine] | 1.17
N#CN=C(NCCCCCCOc1ccc(Cl)cc1)Nc1ccncc1 | 0.165
N=C(NCCCCCCNC(=N)NC(=N)Nc1ccc(Cl)cc1)NC(=N)Nc1ccc(Cl)cc1 [Chlorhexidine hydrochloride] | 1.02
C[C@@H]1CC[C@]2(C(=O)O)CC[C@]3(C)C(=CC[C@@H]4[C@@]5(C)CC[C@H](O)[C@@](C)(CO)[C@@H]5CC[C@]43C)[C@@H]2[C@]1(C)O [Rutundic acid] | 1.02
CCN(CC)CC(O)CNc1ccc(NCC2CO2)c2c1C(=O)c1ccccc1C2=O (stereo not drawn) | 0.831
O=C(NCCCn1ccnc1)c1cc(-c2ccco2)on1 | 1.03
C[C@H](CC(=O)C[C@@H](C)[C@H]1C[C@H](O)[C@@]2(C)C3=C(C(=O)C[C@]12C)[C@@]1(C)CCC(=O)C(C)(C)[C@@H]1C[C@@H]3O)C(=O)O [Ganoderic acid A] | 1.03
CNC(=O)Nc1cc(Oc2cncc(C)c2)c(-c2ccc(OCC(C)(C)O)nc2)cn1 | 0.91
COc1cc2cc(Oc3ccc4ccc(=O)oc4c3)c(=O)oc2cc1O [Daphnoretin] | 1.11
COCC[n+]1c2c(n(Cc3cnccn3)c1C)C(=O)c1ccccc1C2=O | 0.0756
CC(C)(NS(=O)(=O)c1ccc2c(Cl)cnc(N=C(N)N)c2c1)C(=O)O | 1.04
CCC(=O)N1CCOc2c(cc(-c3ccc(OC)c(OC)c3)cc2OC[C@H]2CCCN(C)C2)C1 [I-CBP112 hydrochloride] | 0.963
Cc1cc(N2C[C@@H](C)N[C@@H](C)C2)ncc1-c1ccc(-c2nc3c(ccn3C)c(=O)[nH]2)cc1 | 0.757
CCCC(C)NC(=O)c1ccc(Cl)c(Cl)c1 (stereo not drawn) | 1.07
C[C@H](NC(=O)CNC(=O)c1cccc(Cl)c1)c1ccccc1 | 0.957
CC(C)C[C@H](NC(=O)CNC(=O)c1cc(Cl)ccc1Cl)B(O)O [Ixazomib] | 0.28
CC(C)C[C@H](NC(=O)CNC(=O)c1cc(Cl)ccc1Cl)B1OC(=O)C(CC(=O)O)(CC(=O)O)O1 | 0.342

Source: the supplement of paper PMC10600219
